Rv3671c inh – Rv3671c serine protease inhibitors, primary screen, biochemical, fluorescence polarization, M. tuberculosis H37Rv | P9WHR9 | inhibition, % at 5.96 µM | 0.048% of 320,000 active | AID 2606, 2010; in the data active = inhibition above about 38%;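 also: extracellular domain of Rv3671c used as enzyme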
Mtb bLac sens – beta-lactam sensitization of Mtb H37Rv, H37Rv. M. tuberculosis H37Rv growth with meropenem, percent inhibition. inhibition, % at 25 µM. 0.27% of 330,000 active. AID 434955, 2010; call rule not given here;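 also: growth measured after seven days incubation then overnight dye step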
FBA Mtb inh – Mtb FBA enzyme inhibitors, primary screen, biochemical, fluorescence, strain H37Rv; AID 588726, 2011; purified M. tuberculosis FBA, fluorescence read-out; 2.3% of 360,000 active; inhibition, % at 1 µM; Fructose-bisphosphate aldolase (Mycobacterium tuberculosis (strain ATCC 25618 / H37Rv)), …
Mtb UGM inh – M. tuberculosis UGM enzyme inhibitors, primary screen, biochemical, fluorescence polarization, single point; 0.06% of 320,000 active; purified UGM, fluorescence polarization probe displacement; inhibition, % at 10 µM; UDP-galactopyranose mutase (Mycobacterium tuberculosis (strain ATCC 25618 / H37Rv)), …; in the data active = inhibition above about 10%, passing the limit was not always enough
GDH-TPI counter-1 – GDH-TPI coupling enzyme inhibitors, primary screen, artefact control for M. tuberculosis FBA inhibitor project, biochemical, absorbance, full deck. GDH-TPI coupled enzyme counterscreen, NADH absorbance. 1.2% of 360,000 active. AID 588335, 2011. inhibition, % at 4.8 µM; in the data active = inhibition above about 30%
RecA intein inh – Mtb RecA intein splicing inhibitors, primary screen, biochemical, fluorescence, HTS. AID 2221, 2009. cell-free RecA intein splicing. Protein RecA (Mycobacterium tuberculosis (strain ATCC 25618 / H37Rv)), P9WHJ3. 0.75% of 290,000 active. inhibition, % (concentration not given with the values); in the data active = inhibition above about 30%
Mtb FBA inh conf – M. tuberculosis aldolase blockers, biochemical, fluorescence, strain H37Rv, confirmation; shares compounds with FBA Mtb inh; purified M. tuberculosis FBA, fluorescence read-out; inhibition, % at 1 µM; 78% of 5,600 active; AID 651616, 2012
GDH-TPI counter-2 – GDH-TPI coupling enzyme inhibitors, artefact control for M. tuberculosis FBA inhibitor project, biochemical, fluorescence, high throughput. GDH-TPI coupled enzyme counterscreen. 81% of 5,600 active. shares compounds with FBA Mtb inh. inhibition, % at 1 µM; in the data active = inhibition above about 10%
GDH-TPI dose – GDH-TPI coupling enzyme inhibitors, dose response, artefact control for M. tuberculosis FBA inhibitor project, biochemical, fluorescence, IC50; shares compounds with FBA Mtb inh; GDH-TPI coupled enzyme assay, artifact counterscreen; IC50, µM; 79% of 170 active; AID 652145, 2013; call rule not given here
Of the large screens only hits and unclear results are named; the others gave an inactive call (follow-up assays come after a bar, where shown). An excerpt weighted towards active compounds, which were near 4% of everything screened. Rule as the data show it, unless noted: active = inhibition above about 27%; inactive = the rest.

O=C(CN1C(=O)COc2ccc(S(=O)(=O)N3CCCC3)cc21)Nc1cccc(F)c1	none
O=C(CN1C(=O)c2ccccc2S1(=O)=O)c1ccc(F)c(F)c1	none
CCNC(=S)N/N=C/c1cc(C)n(-c2ccc(Cl)cc2)c1C	none
O=[N+]([O-])c1cccc(C=Nc2cccc3ccccc23)c1O	FBA Mtb inh 39, RecA intein inh 38 | Mtb FBA inh conf 179 | GDH-TPI counter-2 157
COCCNC(=S)N(CCO)Cc1cc2cc3c(cc2[nH]c1=O)OCO3	FBA Mtb inh 31 | Mtb FBA inh conf 122 | GDH-TPI counter-2 92
Cc1ccc(NC(=O)c2cnccn2)nc1	none (no result: Rv3671c inh)
CCN(CC)CC(=O)Nc1c2c(nc3ccccc13)N(C)CC2	FBA Mtb inh 48 | GDH-TPI counter-2 active
COc1cc2nc(N3CCN(C(=O)C4COc5ccccc5O4)CC3)nc(N)c2cc1OC (stereo not given)	FBA Mtb inh 85.3 | Mtb FBA inh conf 148.2 | GDH-TPI counter-2 109.9
COC(=O)CC(=O)CSc1nc2c(cc1C#N)CCCCC2	FBA Mtb inh 39.1 (no result: RecA intein inh) | Mtb FBA inh conf 140.7 | GDH-TPI counter-2 97.8
O=C(O)Cn1c(=O)c(-c2ccccc2)nc2ccccc21	FBA Mtb inh 56 | Mtb FBA inh conf 119 | GDH-TPI counter-2 88
Cc1ccc(N2C(=O)c3ccccc3NC2c2ccccc2O)cc1 (stereo not given)	none
COc1ccccc1NCC(=O)N/N=C/C=C/c1ccccc1	none
COc1ccc(N2C(=O)c3ccccc3C2=O)cc1	none
Cc1cc(OCC(=O)N[C@@H](CSCc2ccccc2)C(=O)O)c2c(C)c(C)c(=O)oc2c1	FBA Mtb inh 62.3 | Mtb FBA inh conf 78.0 | GDH-TPI counter-2 68.3
CCCCNc1c(-c2ccc(Sc3ccc(OC)cc3)cc2)nc2cc(C)ccn12	FBA Mtb inh 53 (no result: RecA intein inh) | Mtb FBA inh conf 54 | GDH-TPI counter-2 60
O=C(Cn1c2ccccc2c(=O)c2ccccc21)Nc1cccc(F)c1	FBA Mtb inh 90 (no result: RecA intein inh) | Mtb FBA inh conf 100 | GDH-TPI counter-2 71
OCCN1CCN(c2nc3ccccc3nc2-c2ccccc2)CC1	none
COc1ccc(Br)cc1S(=O)(=O)N1CCOCC1	none
COc1ccc(N2C(=O)NC(=O)/C(=C/c3cccc(OC(=O)c4cccs4)c3)C2=O)cc1Cl	Mtb bLac sens inconclusive (no result: FBA Mtb inh, GDH-TPI counter-1)
CCCc1cc(=O)oc2cc(OCC(=O)N3CCN(C(=O)C4COc5ccccc5O4)CC3)ccc12 (stereo not given)	none
O=C(NN1CCOCC1)c1cc(-c2ccc(Br)s2)nc2ccccc12	none
CCCCN(C(=O)NC(=O)C1=C(N2CCOCC2)/C(=C/c2ccccc2)CC1)S(C)(=O)=O	FBA Mtb inh 44.0 | Mtb FBA inh conf 127.8 | GDH-TPI counter-2 82.8
Cc1ccn2cc(-c3cnoc3C)nc2c1	FBA Mtb inh 31.4 | Mtb FBA inh conf inactive | GDH-TPI counter-2 inactive
COCCNC(=O)C(C#N)c1nc2ccccc2nc1N1CCCCCC1 (stereo not given)	FBA Mtb inh 37 | Mtb FBA inh conf inactive | GDH-TPI counter-2 inactive
C=CCNC(=O)c1cc(-c2cccnc2)nc2ccccc12	none
O=C(CN1C(=O)CCC1=O)Nc1nc(-c2ccccn2)cs1	none
Cc1onc(-c2ccccc2Cl)c1C(=O)N[C@@H](C)c1ccccc1	none
O=c1[nH]c2cc3c(cc2cc1CN(CCCO)Cc1nnnn1Cc1ccc(F)cc1)OCO3	FBA Mtb inh 36 | Mtb FBA inh conf 35 | GDH-TPI counter-2 30
